This excerpt belongs to a sample that is enriched for the strongest signals.
Experiments:
Assay in all cases: glycan array binding signal (z-score within array); higher = stronger binding
Conditions in all cases: glycan notation: IUPAC condensed, linker removed
[1] = molecular target: Fuc(a1-2)Gal(b1-3)GlcNAc(b1-2)Man(a1-3)[Fuc(a1-2)Gal(b1-3)GlcNAc(b1-2)Man(a1-6)]Man(b1-4)GlcNAc(b1-4)GlcNAc
Procedure, shortened: (§1)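 Columns mapping to the same glycan were averaged after glycan names were converted to IUPAC-condensed notation. The data come from 3228 arrays in the Consortium for Functional Glycomics database, limited to those with an available protein sequence. Binding is reported as a within-array Z-score averaged across arrays of one protein sequence and across linkers.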

[2] = molecular target: Fuc(a1-2)Gal(b1-3)GlcNAc(b1-3)[Fuc(a1-2)Gal(b1-3)GlcNAc(b1-6)]GalNAc
Procedure, shortened: as §1

[3] = molecular target: Fuc(a1-2)Gal(b1-4)GlcNAc(b1-6)GalNAc
Procedure, shortened: as §1

[4] = molecular target: Fuc(a1-2)Gal(b1-4)GlcNAc6S
Procedure, shortened: as §1

[5] = molecular target: Fuc(a1-2)Gal3S(b1-4)GlcNAc
Procedure, shortened: as §1

[6] = molecular target: Fuc(a1-2)[Gal(a1-3)]Gal(b1-3)GalNAc
Procedure, shortened: as §1

[7] = molecular target: Fuc(a1-2)[Gal(a1-3)]Gal(b1-4)GlcNAc
Procedure, shortened: as §1

[8] = molecular target: Fuc(a1-2)[Gal(a1-3)]Gal(b1-4)[Fuc(a1-3)]GlcNAc
Procedure, shortened: as §1

[9] = molecular target: Gal(a1-3)Gal(b1-3)GlcNAc(b1-2)Man(a1-3)[Gal(a1-3)Gal(b1-3)GlcNAc(b1-2)Man(a1-6)]Man(b1-4)GlcNAc(b1-4)GlcNAc
Procedure, shortened: as §1

[10] = molecular target: Gal(a1-3)Gal(b1-3)[Fuc(a1-4)]GlcNAc(b1-2)Man(a1-3)[Gal(a1-3)Gal(b1-3)[Fuc(a1-4)]GlcNAc(b1-2)Man(a1-6)]Man(b1-4)GlcNAc(b1-4)GlcNAc
Procedure, shortened: as §1

Gal(a1-3)Gal(b1-4)Glc = molecular target: Gal(a1-3)Gal(b1-4)Glc
Procedure, shortened: as §1

[11] = molecular target: Gal(a1-4)Gal(b1-3)GlcNAc(b1-2)Man(a1-3)[Gal(a1-4)Gal(b1-3)GlcNAc(b1-2)Man(a1-6)]Man(b1-4)GlcNAc(b1-4)GlcNAc
Procedure, shortened: as §1

[12] = molecular target: Gal(b1-3)GlcNAc(a1-6)Gal(b1-4)GlcNAc
Procedure, shortened: as §1

[13] = molecular target: Gal(b1-3)GlcNAc(b1-2)Man(a1-3)[Gal(b1-3)GlcNAc(b1-2)Man(a1-6)]Man(b1-4)GlcNAc(b1-4)GlcNAc
Procedure, shortened: as §1

[14] = molecular target: Gal(b1-3)[GlcNAc(b1-6)]GalNAc
Procedure, shortened: as §1

Gal(b1-4)GlcNAc(b1-2)Man = molecular target: Gal(b1-4)GlcNAc(b1-2)Man
Procedure, shortened: as §1

[15] = molecular target: Gal(b1-4)GlcNAc(b1-2)Man(a1-3)Man(b1-4)GlcNAc(b1-4)GlcNAc
Procedure, shortened: as §1

[16] = molecular target: Gal(b1-4)GlcNAc(b1-2)Man(a1-3)[Gal(b1-4)GlcNAc(b1-2)Man(a1-6)]Man(b1-4)GlcNAc(b1-4)[Fuc(a1-6)]GlcNAc
Procedure, shortened: as §1

[17] = molecular target: Gal(b1-4)GlcNAc(b1-3)Gal(b1-3)GalNAc
Procedure, shortened: as §1

[18] = molecular target: Gal(b1-4)GlcNAc(b1-3)Gal(b1-4)GlcNAc(b1-2)Man(a1-3)[Gal(b1-4)GlcNAc(b1-3)Gal(b1-4)GlcNAc(b1-2)Man(a1-6)]Man(b1-4)GlcNAc(b1-4)GlcNAc
Procedure, shortened: as §1

[19] = molecular target: Gal(b1-4)GlcNAc(b1-3)Gal(b1-4)GlcNAc(b1-2)[Gal(b1-4)GlcNAc(b1-3)Gal(b1-4)GlcNAc(b1-6)]Man(a1-6)[Gal(b1-4)GlcNAc(b1-3)Gal(b1-4)GlcNAc(b1-2)Man(a1-3)]Man(b1-4)GlcNAc(b1-4)[Fuc(a1-6)]GlcNAc
Procedure, shortened: as §1

[20] = molecular target: Gal(b1-4)GlcNAc(b1-3)Gal(b1-4)GlcNAc(b1-3)Gal(b1-4)GlcNAc(b1-3)Gal(b1-4)GlcNAc(b1-3)Gal(b1-4)GlcNAc(b1-2)Man(a1-3)[Gal(b1-4)GlcNAc(b1-3)Gal(b1-4)GlcNAc(b1-3)Gal(b1-4)GlcNAc(b1-3)Gal(b1-4)GlcNAc(b1-3)Gal(b1-4)GlcNAc(b1-2)Man(a1-6)]Man(b1-4)GlcNAc(b1-4)GlcNAc
Procedure, shortened: as §1

[21] = molecular target: Gal(b1-4)GlcNAc(b1-3)Gal(b1-4)GlcNAc(b1-3)Gal(b1-4)GlcNAc(b1-3)Gal(b1-4)GlcNAc(b1-3)Gal(b1-4)GlcNAc(b1-2)[Gal(b1-4)GlcNAc(b1-3)Gal(b1-4)GlcNAc(b1-3)Gal(b1-4)GlcNAc(b1-3)Gal(b1-4)GlcNAc(b1-3)Gal(b1-4)GlcNAc(b1-6)]Man(a1-6)[Gal(b1-4)GlcNAc(b1-3)Gal(b1-4)GlcNAc(b1-3)Gal(b1-4)GlcNAc(b1-3)Gal(b1-4)GlcNAc(b1-3)Gal(b1-4)GlcNAc(b1-2)Man(a1-3)]Man(b1-4)GlcNAc(b1-4)[Fuc(a1-6)]GlcNAc
Procedure, shortened: as §1

Gal6S(b1-4)GlcNAc = molecular target: Gal6S(b1-4)GlcNAc
Procedure, shortened: as §1

GalNAc(b1-3)GlcNAc = molecular target: GalNAc(b1-3)GlcNAc
Procedure, shortened: as §1

Glc(a1-6)Glc(a1-6)Glc = molecular target: Glc(a1-6)Glc(a1-6)Glc
Procedure, shortened: as §1

GlcA(b1-3)Gal = molecular target: GlcA(b1-3)Gal
Procedure, shortened: as §1

[22] = molecular target: GlcNAc(b1-3)Gal(b1-4)GlcNAc(b1-3)Gal(b1-4)GlcNAc(b1-3)Gal(b1-4)GlcNAc(b1-2)Man(a1-3)[GlcNAc(b1-3)Gal(b1-4)GlcNAc(b1-3)Gal(b1-4)GlcNAc(b1-3)Gal(b1-4)GlcNAc(b1-2)Man(a1-6)]Man(b1-4)GlcNAc(b1-4)GlcNAc
Procedure, shortened: as §1

Kdn(a2-3)Gal(b1-4)Glc = molecular target: Kdn(a2-3)Gal(b1-4)Glc
Procedure, shortened: as §1

Man(a1-6)Man = molecular target: Man(a1-6)Man
Procedure, shortened: as §1

Man(b1-4)GlcNAc = molecular target: Man(b1-4)GlcNAc
Procedure, shortened: as §1

[23] = molecular target: Neu5Ac(a2-3)Gal(b1-3)GalNAc
Procedure, shortened: as §1

[24] = molecular target: Neu5Ac(a2-3)Gal(b1-3)[Neu5Ac(a2-6)]GalNAc
Procedure, shortened: as §1

[25] = molecular target: Neu5Ac(a2-3)Gal(b1-3)]Neu5Ac(a2-3)Gal(b1-4)]GlcNAc
Procedure, shortened: as §1

[26] = molecular target: Neu5Ac(a2-3)Gal(b1-4)GlcNAc(b1-2)Man(a1-3)[Neu5Ac(a2-3)Gal(b1-4)GlcNAc(b1-2)Man(a1-6)]Man(b1-4)GlcNAc(b1-4)GlcNAc
Procedure, shortened: as §1

[27] = molecular target: Neu5Ac(a2-3)Gal6S(b1-4)GlcNAc
Procedure, shortened: as §1

[28] = molecular target: Neu5Ac(a2-3)[GalNAc(b1-4)]Gal(b1-4)GlcNAc
Procedure, shortened: as §1

[29] = molecular target: Neu5Ac(a2-6)Gal(b1-4)GlcNAc(b1-3)Gal(b1-3)GlcNAc
Procedure, shortened: as §1

[30] = molecular target: Neu5Ac(a2-6)Gal(b1-4)GlcNAc(b1-3)Gal(b1-4)GlcNAc(b1-2)Man(a1-3)[Neu5Ac(a2-6)Gal(b1-4)GlcNAc(b1-3)Gal(b1-4)GlcNAc(b1-2)Man(a1-6)]GalNAc
Procedure, shortened: as §1

[31] = molecular target: Neu5Ac(a2-6)Gal(b1-4)GlcNAc(b1-3)Gal(b1-4)GlcNAc(b1-3)GalNAc
Procedure, shortened: as §1

[32] = molecular target: Neu5Ac(a2-8)Neu5Gc(a2-3)Gal(b1-4)GlcNAc
Procedure, shortened: as §1

Neu5Gc(a2-3)Gal(b1-4)Glc = molecular target: Neu5Gc(a2-3)Gal(b1-4)Glc
Procedure, shortened: as §1

[33] = molecular target: Neu5Gc(a2-3)Gal(b1-4)[Fuc(a1-3)]GlcNAc
Procedure, shortened: as §1

[34] = molecular target: Neu5Gc(b2-6)Gal(b1-4)GlcNAc
Procedure, shortened: as §1

B1: PX9961H-bth-557-24-557 (Bacteroides thetaiotaomicron) (protein)
chain: EETRTEVEKKNYMNNAEEAKDVLLGVYRTNTLDAMYGYYLSILFNLGTDISQVEGSGNENFRIIPTNSFPTTQSEVQQTWAALYTGIYRANDFLERISNKIGSYTTTDKKLATLYIAEARALRGMFYFELVRRFGNVVLMTSTQMSNQNPATYVQSAPEKVYEYIEDDLLYACDILPYATDDQYRESNDYRFSKGAALGLLTKVYATWAGYPVKDESKWEAAAKTARILVESGKHGLLKDYEQLWKNTCNGTWDPTESLIEISFYSPTVSGNSDPVGRIGKWNGVKTTAIAGVRGSCAANVKVVHTFVLDWREDVSDIRRDLSIANYQYTDTKKSLWVAGASDTDESAAEKDADPTKAQKNKQNYTPAKWDIQKYVTTNSFINNDKSNVNWYFLRYADVLLLYAEALNEWKHGPDAEAYNAINAVRRRGYGNPSNTSACDLPQGLDETSFREAVRKERSYELSFEGHRRQDLIRWGIYYKTVQATAKELGYWWEGTGSPNYSVATYTEEGKHELFPIPQRDMDLCIQFNQNPKW
[1]
  glycan array binding signal (z-score): 3.58
[2]
  glycan array binding signal (z-score): -0.177
[3]
  glycan array binding signal (z-score): -0.051
[4]
  glycan array binding signal (z-score): -0.38
[5]
  glycan array binding signal (z-score): 0.014
[6]
  glycan array binding signal (z-score): -0.242
[7]
  glycan array binding signal (z-score): -0.408
[8]
  glycan array binding signal (z-score): -0.18
[9]
  glycan array binding signal (z-score): 4.31
[10]
  glycan array binding signal (z-score): -0.134
Gal(a1-3)Gal(b1-4)Glc
  glycan array binding signal (z-score): -0.054
[11]
  glycan array binding signal (z-score): 5.85
[12]
  glycan array binding signal (z-score): -0.025
[13]
  glycan array binding signal (z-score): 5.54
[14]
  glycan array binding signal (z-score): -0.03
Gal(b1-4)GlcNAc(b1-2)Man
  glycan array binding signal (z-score): -0.104
[15]
  glycan array binding signal (z-score): 10.2
[16]
  glycan array binding signal (z-score): 4.19
[17]
  glycan array binding signal (z-score): 0.039
[18]
  glycan array binding signal (z-score): 3.35
[19]
  glycan array binding signal (z-score): 3.59
[20]
  glycan array binding signal (z-score): 5.22
[21]
  glycan array binding signal (z-score): 4.46
Gal6S(b1-4)GlcNAc
  glycan array binding signal (z-score): -0.033
GalNAc(b1-3)GlcNAc
  glycan array binding signal (z-score): -0.542
Glc(a1-6)Glc(a1-6)Glc
  glycan array binding signal (z-score): -0.402
GlcA(b1-3)Gal
  glycan array binding signal (z-score): -0.564
[22]
  glycan array binding signal (z-score): -0.299
Kdn(a2-3)Gal(b1-4)Glc
  glycan array binding signal (z-score): -0.397
Man(a1-6)Man
  glycan array binding signal (z-score): -0.064
Man(b1-4)GlcNAc
  glycan array binding signal (z-score): -0.424
[23]
  glycan array binding signal (z-score): -0.207
[24]
  glycan array binding signal (z-score): -0.299
[25]
  glycan array binding signal (z-score): -0.127
[26]
  glycan array binding signal (z-score): -0.412
[27]
  glycan array binding signal (z-score): -0.532
[28]
  glycan array binding signal (z-score): -0.571
[29]
  glycan array binding signal (z-score): -0.166
[30]
  glycan array binding signal (z-score): 0.218
[31]
  glycan array binding signal (z-score): -0.503
[32]
  glycan array binding signal (z-score): 7.98
Neu5Gc(a2-3)Gal(b1-4)Glc
  glycan array binding signal (z-score): -0.062
[33]
  glycan array binding signal (z-score): -0.313
[34]
  glycan array binding signal (z-score): -0.202

Reference: the supplement of paper PMC8728848
